Test [1] has as its system Vero E6 infected with SARS-CoV-2. The test can be described thus: morphology score (similarity to uninfected cells); higher = more like uninfected cells. The settings on record: 24 h.
Test [2] shares this test system. The test can be described thus: SARS-CoV-2 infection rate relative to infected DMSO; higher = more infection, active = 60 or less. The settings on record: 24 h.

Turning to `CC(C)c1cc(C(C)C)c(CC(=O)NS(=O)(=O)Oc2c(C(C)C)cccc2C(C)C)c(C(C)C)c1` [avasimibe] (10 µM), in test [1], the morphology score is 0.0222. Besides, the SARS-CoV-2 infection rate in test [2] is 110% (inactive).
Taken in the same sequence, the figures for `CC(C)[C@@]1(NC(=O)[C@@H]2C[C@@H]3c4cccc5[nH]cc(c45)C[C@H]3N(C)C2)O[C@@]2(O)[C@@H]3CCCN3C(=O)[C@H](Cc3ccccc3)N2C1=O` [dihydroergocristine] (10 µM) were -0.123 and 117% (inactive).
The matching figures for `c1ccc(-c2nc(CN3CCN(c4ncccn4)CC3)c[nH]2)cc1` (10 µM): -0.0694 and 107% (inactive).
Taken in the same sequence, the figures for `O=C(O)CCCNC(=O)c1cccnc1` [pikamilone] (10 µM) were 0.0672 and 100% (inactive).
In test [1], `CN(C)CCCNC(=O)c1ccc(-c2cc(O)c3ncccc3c2)cc1` (0.833333 µM) registered a morphology score of -0.00508. Moreover, the SARS-CoV-2 infection rate in test [2] was 108% (inactive).
In turn, `OCCn1cc(-c2ccc3c(c2)CC/C3=N\O)c(-c2ccncc2)n1` (10 µM) returned a morphology score in test [1] of 0.0962. Besides, the SARS-CoV-2 infection rate in test [2] is 79.5% (inactive).
The matching figures for `COc1cc(Br)c(S(=O)(=O)Nc2ccc(C(F)(F)F)c(O[C@@H]3CCN(C)C3)c2)cc1OC` (10 µM): 0.024 and 104% (inactive).
Regarding `O=C1c2ccc(Nc3ccc(F)cc3F)cc2CCc2ccc(OC[C@H](O)CO)cc21` [skepinone-L] (10 µM), the morphology score in test [1] is -0.053. Further, the SARS-CoV-2 infection rate in test [2] was 113% (inactive).
The matching figures for `C[C@H](Cc1ccc2c(c1)OC(C(=O)O)(C(=O)O)O2)NC[C@H](O)c1cccc(Cl)c1` (10 µM): 0.159 and 93.5% (inactive).
In test [1], `CCc1cc2c(c(CC)n1)CCC(=O)N2Cc1ccc(-c2ccccc2-c2nnn[nH]2)cc1` (10 µM) had a morphology score of 0.264. Also, in test [2], the SARS-CoV-2 infection rate is 98.5% (inactive).
The matching figures for `CC(C)NC[C@@H](O)COc1ccc(CC(N)=O)cc1` (racemic) [atenolol-(+/-)] (10 µM): 0.0556 and 108% (inactive).
The matching figures for `O[C@@](Cc1nc(CC2(C(F)(F)F)CC2)c[nH]1)(c1ccc(-n2cccn2)cc1)C(F)(F)F` (10 µM): 0.03 and 112% (inactive).
In the case of `CC(=O)O[C@H]1C[C@H](O[C@H]2[C@@H](O)C[C@H](O[C@H]3[C@@H](O)C[C@H](O[C@H]4CC[C@@]5(C)[C@H](CC[C@@H]6[C@@H]5C[C@@H](O)[C@]5(C)[C@@H](C7=CC(=O)OC7)CC[C@]65O)C4)O[C@@H]3C)O[C@@H]2C)O[C@H](C)[C@H]1O[C@@H]1O[C@H](CO)[C@@H](O)[C@H](O)[C@H]1O` [lanatoside-C] (0.833333 µM), the morphology score in test [1] is -0.0895. Moreover, the SARS-CoV-2 infection rate in test [2] was 102% (inactive).
The matching figures for `O=c1ccc2ccc(O)c(O)c2o1` [daphnetin] (10 µM): 0.0316 and 110% (inactive).
The matching figures for `N#Cc1c(O)c2c(-c3ccc(-c4ccccc4O)cc3)csc2[nH]c1=O` (10 µM): 0.0882 and 106% (inactive).
Taken in the same sequence, the figures for `Cc1c(F)cccc1NC(=O)Nc1ccc(Cl)c(S(=O)(=O)[C@H]2CCCNC2)c1O` [danirixin] (10 µM) were 0.19 and 98% (inactive).
On to `COc1ccc(NC(=O)c2ccc(C(=N)N(C)C)cc2)c(C(=O)Nc2ccc(Cl)cn2)c1` [betrixaban] (10 µM), for which the morphology score in test [1] was 0.0893. For the same compound, the SARS-CoV-2 infection rate in test [2] is 91% (inactive).
The matching figures for `CC(C)(C)NCC(O)COc1cccc2c1CCC(=O)N2` (stereo not given) [carteolol] (10 µM): 0.111 and 96.5% (inactive).
In test [1], `O=C(NNc1nc2cc(F)ccc2n2cccc12)c1cnccn1` (10 µM) gave a morphology score of 0.0623. In addition, in test [2], the SARS-CoV-2 infection rate was 105% (inactive).
Consider `CN(C)/C=N/c1c(I)cc(I)c(CCC(=O)O)c1I` [iopodic-acid] (10 µM), for which the morphology score in test [1] worked out at 0.0727. In test [2], the SARS-CoV-2 infection rate was 104% (inactive).
Taken in the same sequence, the figures for `C=CCNC1=C2C[C@@H](C)C[C@H](OC)[C@H](O)[C@@H](C)/C=C(\C)[C@H](OC(N)=O)[C@@H](OC)/C=C\C=C(/C)C(=O)NC(=CC1=O)C2=O` [tanespimycin] (10 µM) were -0.0472 and 114% (inactive).
For `CCn1cc(-c2ccnc3[nH]c(-c4cccc(CN(C)C)c4)cc23)c(-c2ccc(NC(=O)N(C)C)cc2)n1` (0.833333 µM), the morphology score in test [1] was -0.185. Further, the SARS-CoV-2 infection rate in test [2] is 106% (inactive).
Taken in the same sequence, the figures for `c1cc(Nc2cc(C3CC3)n[nH]2)nc(Nc2ccc3[nH]cnc3c2)n1` (0.833333 µM) were -0.282 and 110% (inactive).
Taken in the same sequence, the figures for `Cc1nc2ccccc2c(-c2ccc3c4c(ccnc24)CCO3)c1[C@H](OC(C)(C)C)C(=O)O` (10 µM) were 0.0152 and 104% (inactive).
Taken in the same sequence, the figures for `O=C1CN(/N=C/c2ccc(-c3ccc([N+](=O)[O-])cc3)o2)C(=O)N1` [dantrolene] (10 µM) were 0.0672 and 110% (inactive).
